# Tests used:
# Conditions in all cases: concentration: 1 μM, replicates: in singlicate; n = 1
# IKK-alpha = test system: T1, IKK-alpha
# T1 construct: gene CHUK
# IKK-beta = test system: T2, IKK-beta
# T2 construct: gene IKBKB
# IKK-epsilon = test system: T3, IKK-epsilon
# T3 construct: gene IKBKE
# INSRR = test system: INSRR
# INSR = test system: INSR
# IRAK1 = test system: IRAK1
# IRAK3 = test system: IRAK3
# IRAK4 = test system: IRAK4
# ITK = test system: ITK
# [1] = test system: JAK1(JH1domain-catalytic)
# [2] = test system: JAK1(JH2domain-pseudokinase)
# [3] = test system: JAK2(JH1domain-catalytic)
# [4] = test system: JAK3(JH1domain-catalytic)
# JNK1 = test system: T4, JNK1
# T4 construct: gene MAPK8
# JNK2 = test system: T5, JNK2
# T5 construct: gene MAPK9
# JNK3 = test system: T6, JNK3
# T6 construct: gene MAPK10
# KIT-autoinhibited = test system: KIT-autoinhibited
# KIT = test system: KIT
# LATS1 = test system: LATS1
# LATS2 = test system: LATS2
# 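Also: KINOMEscan kinase panel screen.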
SMILES,%Inh (IKK-alpha),%Inh (IKK-beta),%Inh (IKK-epsilon),%Inh (INSRR),%Inh (INSR),%Inh (IRAK1),%Inh (IRAK3),%Inh (IRAK4),%Inh (ITK),%Inh [1],%Inh [2],%Inh [3],%Inh [4],%Inh (JNK1),%Inh (JNK2),%Inh (JNK3),%Inh (KIT-autoinhibited),%Inh (KIT),%Inh (LATS1),%Inh (LATS2)
CC(=O)Nc1nc2cnc(Nc3cc(NC(=O)c4cccc(C5(C#N)CC5)c4Cl)ccc3C)nc2s1,7%,6%,0%,0%,0%,10%,24%,21%,0%,17%,9%,0%,0%,0%,0%,0%,0%,99.8%,26%,0%
O=C(Nc1cccc(-c2nn3ncccc3c2-c2ccnc(Nc3ccccc3)n2)c1)c1c(F)cccc1F [GSK198271],0%,0%,0%,0%,28%,0%,0%,11%,12%,5%,0%,2%,0%,31%,56%,21%,20%,100%,0%,0%
Cn1cc(-c2[nH]c3cc(NC(=O)[C@H](N)C4CCCCC4)cc4c3c2C=NNC4=O)cn1,15%,10%,73%,4%,0%,77%,20%,93.3%,34%,61%,100%,98.7%,99.5%,0%,0%,0%,28%,99.9%,90.4%,100%
C[C@@H]1CC[C@@H](C(=O)Nc2ccccc2)CN1c1cc(-c2ccc3c(N)n[nH]c3c2)nc(N)n1 [GSK2286062],0%,0%,25%,0%,25%,0%,0%,0%,1%,2%,2%,0%,0%,0%,13%,1%,0%,18%,0%,2%
CC(=O)N1CCN(c2ccc(Nc3nccc(-c4sc(C(C)C)nc4-c4cccc(NS(=O)(=O)c5cccc(Cl)c5)c4)n3)cn2)CC1 [GSK1660437],0%,0%,20%,25%,8%,0%,0%,0%,20%,0%,0%,40%,82%,13%,16%,11%,0%,96.1%,0%,0%
CC(C)c1nc(-c2cccc(NS(=O)(=O)c3c(F)cccc3F)c2F)c(-c2ccnc(Nc3ccc(N4CCOCC4)nc3)n2)s1 [GSK2008607],0%,4%,85%,4%,4%,17%,16%,10%,97.4%,1%,0%,91.2%,99.6%,3%,40%,15%,0%,99.9%,0%,11%
O=C(Nc1cccc(-c2nn3ccccc3c2-c2ccnc(Nc3cccc(C(F)(F)F)c3)n2)c1)c1c(F)cccc1F [GSK292658],0%,3%,1%,12%,16%,0%,0%,12%,6%,0%,0%,26%,0%,3%,0%,0%,0%,94.6%,0%,6%
CCc1ccc(-c2ccc3c(c2)-c2c(cnn2C)S(=O)(=O)N3C)cc1,0%,7%,0%,7%,0%,0%,11%,0%,2%,0%,5%,2%,5%,0%,0%,0%,0%,2%,0%,0%
Fc1ccc(-c2ncn(C3CCNCC3)c2-c2ccnc(Oc3ccc(-c4ccccc4)cc3)n2)cc1 [SB-245391],32%,32%,0%,37%,22%,11%,0%,0%,0%,10%,0%,50%,41%,36%,66%,46%,0%,17%,0%,21%
